Bioassay records as filed in PubChem.
A selection: hits, their analogues and other compounds. The true share with any hit is near 21%.
ClpP mod: qHTS Assay for Activators of ClpP | ATP-dependent Clp protease proteolytic subunit (Bacillus subtilis (strain 168)), P80244 | purified B. subtilis ClpP, FRET peptide cleavage, 20 min | Potency, µM (series often up to 57.5 µM), inactives show at the highest dose activity change, negative = active | 1.9% of 340,000 active | AID 651965, 2013; active = well fitted falling curve with a large enough effect; inconclusive = small, poorly fitted or top-dose-only effect; inactive = no such curve, though single readings can be large or run the other way; note: potency is the fitted concentration of half-maximal effect; the source files actives as falling curves though it sought activators and does not explain the sign; nearly all actives have a fitted effect of over 65% in size
Target sequence (P80244 whole entry, looked up): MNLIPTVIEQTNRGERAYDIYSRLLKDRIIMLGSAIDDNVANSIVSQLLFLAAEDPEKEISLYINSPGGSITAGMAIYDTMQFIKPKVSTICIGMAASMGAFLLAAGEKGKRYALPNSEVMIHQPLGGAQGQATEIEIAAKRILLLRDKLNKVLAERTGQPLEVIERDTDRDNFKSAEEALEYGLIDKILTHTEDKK
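ClpP 10 microg/mL final, pH 8 Tris/KCl buffer with BSA, glycerol, Tween-20; compound pinned in; FRET-FV substrate; RT 20 min; Ex320/Em430; ΔFRET vs ADEP 5.8 microM, DMSO, no enzyme.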
D3 ag: agonists of human D3 dopamine receptor; 0.58% of 410,000 active; AID 652048; max activation, %; P35462; D3R DiscoveRx beta-arrestin cells, luminescence, 90 min; in the data active = max activation above about 30%; note: 0% is about no effect
Target sequence (P35462 whole entry, looked up): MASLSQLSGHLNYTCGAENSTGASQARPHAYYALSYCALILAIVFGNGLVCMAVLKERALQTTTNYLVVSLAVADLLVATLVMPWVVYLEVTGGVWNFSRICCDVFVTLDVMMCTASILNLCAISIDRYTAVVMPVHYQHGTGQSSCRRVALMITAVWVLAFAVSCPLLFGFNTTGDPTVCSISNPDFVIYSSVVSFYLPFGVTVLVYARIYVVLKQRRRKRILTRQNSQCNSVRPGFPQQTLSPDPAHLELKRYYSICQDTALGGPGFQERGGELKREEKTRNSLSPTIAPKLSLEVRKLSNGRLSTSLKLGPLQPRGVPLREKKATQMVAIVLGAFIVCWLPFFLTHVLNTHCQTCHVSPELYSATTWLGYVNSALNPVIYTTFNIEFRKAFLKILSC
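Agonist mode: compounds and dopamine controls were applied to plated cells for 90 min at 37 degrees C after an overnight attachment at 1500 cells/well. Luminescent read-out followed 30 - 60 minutes at room temperature with DiscoveRx detection reagent.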
D3 antag: blocks the human D3 dopamine receptor; D3R cells, DiscoveRx beta-arrestin luminescence, antagonist mode; stronger effect = lower value; max response, negative = inhibition, %; 2.5% of 360,000 active; in the data active = max response below about -50%; inconclusive = no clear call, values can overlap the other calls; note: % is set by controls: 0 for no effect and ±100 for the full control effect
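Cells plated overnight at 1500 cells/well, then exposed to library compounds with dopamine controls for 90 minutes at 37 degrees C. DiscoveRx reagent added for 30–60 minutes at room temperature; luminescence read, quantitative HTS format.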
TDP1 cell noCPT: qHTS for Inhibitors of human tyrosyl-DNA phosphodiesterase 1 (TDP1): qHTS in cells in absence of CPT; Potency, µM (highest dose often 46.2 µM), for inactives: at the highest dose activity change, negative = growth inhibition, hits mostly inhibitors; 15% of 420,000 active; DT40 Tdp1-/- hTDP1 cells, no CPT, ATP luminescence, 48 h; note: potency is the fitted concentration of half-maximal effect; % is set by controls: 0 for no effect and ±100 for the full control effect; nearly all actives have a fitted effect of over 55% in size
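Chicken DT40 Tdp1-/- cells stably complemented with human TDP1 were seeded at 400 cells/well with DMSO in place of 20 nM camptothecin. After compound pinning, cells grew at least 48 hr at 37 °C; viability read by CellTiter-Glo luminescence.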
TDP1 cell CPT: DT40-hTDP1 cell growth loss with CPT | AID 686979 | Potency, µM (doses to about 46.2 µM), without a hit: at the top dose activity change, negative = growth inhibition, hits mostly inhibitors | 12% of 420,000 active | chicken DT40 Tdp1-/-;hTDP1 cells + 20 nM CPT, ATP luminescence, 48 h; note: potency is the fitted concentration of half-maximal effect; % is set by controls: 0 for no effect and ±100 for the full control effect; nearly all actives have a fitted effect of over 55% in size
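Chicken DT40 Tdp1-/- cells complemented with human TDP1, 400 cells/well, exposed to compounds plus 20 nM camptothecin for at least 48 h at 37 C; viability read as ATP content by CellTiter-Glo luminescence.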
IL-1B inflam inh: inhibitors of inflammasome signaling (IL-1 beta secretion) | THP-1 LPS/ATP IL-1B secretion, AlphaLISA, 16 h; stronger effect = lower value | 4.7% of 360,000 active | AID 743279 | activity change, % at 57.5 µM; in the data active = activity change below about -50%; inconclusive = mostly about -30% to -49%; note: % is set by controls: 0 for no effect and ±100 for the full control effect
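THP-1 cells pretreated 1 hr with compounds (up to 57.5 uM final), then stimulated with LPS (250 ng/mL final) plus ATP (1.25 mM final); secreted IL-1B measured by AlphaLISA after 16 hr, decreased signal indicating inhibition.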
* marks the source's active call; other numbers are inactive results; u = inconclusive; x = not tested or not shown; [ ] = remark or other dose. Unless noted, calls come from the whole dose curve; as a rule, active = well fitted inhibition curve with a large enough effect; inconclusive = small, poorly fitted or top-dose-only effect; inactive = flat fitted curve, though single readings scatter.

SMILES	ClpP mod	D3 ag	D3 antag	TDP1 cell noCPT	TDP1 cell CPT	IL-1B inflam inh
COc1ccc(NC(=O)c2cc(S(=O)(=O)N3CCc4ccccc43)cn2C)c(OC)c1	-9.3%	-3.5	20.9	u	u	-10.5
CN(Cc1ccccc1)C(=O)Cn1nnc(-c2ccccc2)c1COc1ccccc1	-2.3%	12.2	9.9	20.6µM*	u	-26.0
O=C(NCc1ccc(F)cc1)C1CCCN1S(=O)(=O)c1ccccc1C(F)(F)F (centres undefined)	-5.1%	-15.3	-21.4	u	13µM*	2.3
OC(CNC1CCCC1)COCCOc1ccc(Br)cc1 (centres undefined)	x	-13.9	-15.9	u	u	-65.6*
CSc1nc(N(C)NC(=O)c2ccc(F)cc2)c2ccccc2n1	-1.1%	-9.7	-28.8	0.731µM*	0.581µM*	74.7
CCOC(=O)c1ccc(Oc2nc(N(C)C)nc(N(C)C)n2)cc1	-3.0%	0.8	63.6	u	-23.5%	-11.1
CCCCc1nc2cc(C(=O)N3CCCC(COC)C3)ccc2o1 (centres undefined)	-0.6%	-7.8	10.2	u	u	0.5
CN1OC[C@@H]2CN(S(=O)(=O)c3cccc4ccccc34)[C@H](c3ccc(-c4cccnc4)cc3)C[C@@H]21	-1.8%	1.1	-0.6	18.4µM*	u	-19.4
COc1ccc(Cn2c(=O)c3cccnc3n(CC(=O)Nc3c(C)cc(C)cc3C)c2=O)cc1	-1.5%	-2.6	x	u	u	x
COc1ccc(NC(=O)C2CCCN(c3c4c(nc5ncnn35)CCC4)C2)cc1 (centres undefined)	-2.1%	18.4	18.1	23.1µM*	14.6µM*	-1.0
O=C(NC1CCCC1)c1ccc2c(c1)N(Cc1c(F)cccc1Cl)C(=O)c1ccccc1S2	-2.1%	3.5	x	16.4µM*	16.4µM*	x
COc1ccc(CNC(=O)[C@@H]2CC=C[C@@H]3CCN(Cc4ccc(OC)c(OC)c4)C(=O)[C@@H]32)cc1	-0.2%	x	x	-13.4%	-15.1%	x
CCN(CC(=O)NCc1ccc(Cl)cc1)C(=O)Cc1ccc(OC)cc1	x	7.4	0.5	-12.4%	-1.7%	7.8
O=C(COc1ccc2c3c(c(=O)oc2c1)CCCC3)N1CCN(c2ccc(F)cc2)CC1	3.3%	5.6	0.3	u	23.1µM*	6.6
COc1cc(C2c3cc4c(cc3OC(NNC(N)=O)C2C)OCO4)cc(OC)c1OC (centres undefined)	-7.0%	-5.4	-0.6	1.3µM*	1.3µM*	-65.6*
CC(C)(C)c1csc(NC(=O)c2ccc(Cl)s2)n1	-3.7%	0.1	4.9	u	u	-23.0
O=C(Nc1cccc(F)c1)Nc1ccnn1C1CCN(C(=O)c2cscn2)CC1	-2.2%	-12.5	-12.1	-2.6%	20.4%	7.7
CCOC(=O)c1ccc(NC(=O)c2nc[nH]c2C(=O)NC[C@@H](C)O)cc1	-0.7%	2.4	18.5	-21.9%	6.4%	-17.6
O=C(NCC(c1ccco1)N1CCN(c2ccccc2F)CC1)C(=O)NC1CCCC1 (centres undefined)	3.1%	36.0*	19.7	9.2µM*	u	6.3
O=c1[nH]c2cc3c(cc2cc1CN(CCO)S(=O)(=O)c1ccccc1Cl)OCCO3	28.2µM*	14.9	13.9	-25.7%	-25.2%	-12.3
Clc1cccc(Cl)c1CON/C=N/c1ncnc2sccc12	-2.6%	8.3	-5.4	16.4µM*	23.1µM*	16.8
CCOC(=O)N1CCC(NC(=S)Nc2ccc3nc(N4CCN(C)CC4)cc(C)c3c2)CC1	x	2.9	-4.3	u	-18.1%	-100.2*
CCCCNS(=O)(=O)CCNCc1ccco1	2.0%	43.1*	-9.2	-9.5%	-8.1%	-2.9
COC(=O)CC1COc2ccccc2N1S(=O)(=O)c1ccc(OC)cc1 (centres undefined)	0.8%	-13.1	12.5	5.17µM*	3.66µM*	24.8
CC(O)(COc1ccccc1)c1ccc2c(c1)CN(Cc1cccc3ncccc13)CCO2 (centres undefined)	x	x	x	u	-11.3%[9.04 µM]	x
SMILES	ClpP mod	D3 ag	D3 antag	TDP1 cell noCPT	TDP1 cell CPT	IL-1B inflam inh
CCCCNC(=O)C(CC)n1c(SCc2cccc(F)c2)nc2ccncc21 (centres undefined)	-14.4%	x	x	u	10µM*	x
Cc1onc(-c2ccccc2)c1C(=O)N1CCC(C)CC1	-0.5%	3.2	3.3	-11.3%	-6.6%	14.5
CCN(CC)C(=O)[C@H]1C[C@H](CC(=O)NCCC2=CCCCC2)C(=O)N2CCc3c([nH]c4ccc(Cl)cc34)[C@]12C	-2.0%	-9.6	0.0	20.6µM*	16.4µM*	-54.1*
CC(C)(C)[C@@H]1C=C(C(=O)N2CCN(Cc3ccc4c(c3)OCO4)CC2)O[C@H](OCc2ccc(CO)cc2)C1	-0.6%	-24.7	1.3	16.4µM*	u	-16.5
Cc1cccc(-c2nc(S(=O)(=O)c3ccc(F)cc3)c(N3CCN(c4ccccc4)CC3)o2)c1	-7.4%	-6.8	x	u	u	x
Cc1cc(NC(=O)CS(=O)(=O)c2cn(Cc3cccc(F)c3)c3ccccc23)no1	0.0%	1.3	-19.4	u	u	-55.0*
CC1CC(C)CN(C(=S)NC2CCCCC2)C1 (centres undefined)	-1.6%	-6.5	-19.9	25.9µM*	u	13.6
CN(C)S(=O)(=O)c1cccc(N=C2SCCN2Cc2ccccc2)c1	x	1.6	-13.9	20.6µM*	u	-9.3
O=C(Nc1cccc(-c2cn3cccnc3n2)c1)c1ccc2c(c1)OCO2	28.2µM*	-12.0	33.7	u	-18.0%	0.0
Cc1ccc(C(=O)N2CCN(c3ncnc4c(C)csc34)CC2)cc1	x	-2.4	3.5	16.4µM*	u	u
N/C(=N\OC(=O)CCCOc1ccccc1)c1cccc([N+](=O)[O-])c1	x	-9.7	-1.7	-11.4%	14.8%	-3.5
COc1ccc(Br)cc1/C=N/NS(=O)(=O)c1ccccc1	0.1%	-0.8	u	7.31µM*	18.4µM*	74.9
Cc1ccc(-c2csc3ncnc(SCc4ccc(C(=O)O)cc4)c23)cc1	x	-0.5	-17.6	-0.5%	-12.9%	1.6
COc1ccc(/C=C(/C#N)C(=O)Nc2cc(C)ccc2C)cc1C(=O)O	25.1µM*	5.4	26.3	3.9%	-18.3%	10.0
COC(CNC(=O)c1ccc2nc(-c3cccs3)c(-c3cccs3)nc2c1)OC	59.5%	5.9	12.2	13µM*	18.4µM*	-51.2*
COc1cc2cc(CN(CCCO)S(=O)(=O)c3ccccc3)c(=O)[nH]c2cc1OC	12.6µM*	0.9	13.9	-20.8%	-2.8%	2.0
CCCCNS(=O)(=O)CCNCCc1ccccc1	-0.3%	-44.5	-9.0	-17.0%	34.6%	36.3
O=C(NCc1ccccc1Cl)c1cccc(C(F)(F)F)c1	-0.9%	2.2	-18.4	-13.9%	2.8%	-80.2*
CCN1CCN(C(C)C(=O)NC2CCCCC2)CC1 (centres undefined)	-2.1%	-21.1	-17.1	0.0%	-3.1%	-9.8
